Laboratory results reported in PubChem BioAssay (NCI).
The panel holds about 83,000 compounds, 20% with a hit somewhere; the sample as a whole holds those more often.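 Compound tested at a single concentration for 48 hours in 96-well plates; a percent growth value below 10 was scored as active.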 A number with no mark means an inactive call. Activity calls are given as the source filed them.

Each compound was assayed on A549/ATCC NSCLC (assay: NCI-60 one-dose screen, 48 h (100 = growth as untreated, 0 = no growth, -100 = all killed)). Details: 10 µM unless noted.
`CC(=O)Oc1c(Cl)c(Cl)c(Cl)c(Cl)c1Cl` gave a growth of 85.9%.
`CC(=O)Nc1c(Br)cc2c(c1Br)Cc1cc(Br)ccc1-2` showed a growth of 20.8%.
In the case of `Cc1ccc(C(CN(C)C)C(=O)c2ccccc2)cc1` (stereo not given), the growth is reported as 81.7%.
For `O=[N+]([O-])c1ccc(SSc2ccc([N+](=O)[O-])cc2Cl)c(Cl)c1`, the growth was 96.3%.
With `COc1cc(/C=C2\CN(C(=O)OC(C)(C)C)C/C(=C\c3ccc(O)c(OC)c3)C2=O)ccc1O` the growth was 73.2%.
Compound `O=S1(=O)NCCN1CCNc1nccc(-c2c(-c3cccc(O)c3)nc3sccn23)n1` has a growth of 106%.
In the case of `CNCCCn1c2c(c3ccc(Cl)cc3c1=O)C(=O)c1cc(OC)cnc1-2`, the growth is reported as -88.5% (active).
With `O=C(/C=C/c1ccccc1)c1c[nH]c2ccccc2c1=O` the growth was 3.17% (active).
With `C[C@@H]1N=C(c2ccc3ccccc3c2)Nc2nc3ccccn3c2C1=O` the growth was 39.5%.
Compound `COc1ccc2[nH]cc(C3(c4c[nH]c5ccc(OC)cc45)C(=O)Nc4ccc(F)cc43)c2c1` has a growth of 75.3%.
With `CC(=O)Nc1ccc(/C=N/N2CCCCCC2)cc1` the growth was 94.3%.
Compound `COc1cc(-c2nn(C(=O)NCCN3CCN(C)CC3)cc2-c2ccncc2)ccc1Cl` has a growth of 57%.
In the case of `COc1cc(C2CC(=O)Nc3c2cnn3C)cc(OC)c1OC` (stereo not given), the growth is reported as 107%.
In the case of `COc1cc2c(c(OC)c1O)C(=O)C(OC)C(c1ccc(O)c(O)c1)O2` (stereo not given), the growth is reported as 17.7%.
`CCOC(=O)C1C(=O)C=C(c2ccccc2)CC1c1sc(N(C)Cc2ccccc2)nc1Cl` (stereo not given) was tested, and the growth was 83.8%.
